Measurements: PubChem BioAssay AID1159580 (chemical genetic matrix, 2015)
Several values for one entry are separate records, joined by “and”; a condition that tells them apart may be missing. Equal entries are not always repeated. In all, about 5,500 compounds went through this assay and about 2,000 (36%) were called active. Another 18% or so got no clear call; they are omitted. Rule as the data show it: active = normalized growth mostly below about 0.91 (no sharp cut-off); inconclusive = no clear call, values can overlap the other calls; inactive = mostly above about 0.92. This is one part of the list.

Experiment: chemical genetic growth profiling, strain panel (AID 1159580);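 also: tested at 20 µM; growth read once vehicle control cultures reached saturation at 30 °C; 1 = growth at the plate median or of vehicle wells; lower values mean less growth of the strain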
Settings: growth OD

Measured: normalized growth

CCCCNc1cc(C(=O)O)cc(S(N)(=O)=O)c1Oc1ccccc1
inactive: S. cerevisiae deletion strains, locus YKL009W, strain mrt4, stronger effect = lower value 0.979 | S. cerevisiae deletion strains, locus YKL068W, stronger effect = lower value 0.986 | S. cerevisiae deletion strains, locus YKL085W, strain MDH1 (second series), stronger effect = lower value 0.989 | S. cerevisiae deletion strains, locus YKL085W, strain MDH1, stronger effect = lower value 0.989 | S. cerevisiae deletion strains, locus YKL160W, strain elf1, stronger effect = lower value 0.995 | S. cerevisiae deletion strains, locus YKL190W, strain CNB1, stronger effect = lower value 0.994 | S. cerevisiae deletion strains, locus YKR001C, strain vps1, stronger effect = lower value 0.983 | S. cerevisiae deletion strains, locus YKR026C, strain gcn3, stronger effect = lower value 1.01 | S. cerevisiae deletion strains, locus YKR091W, strain srl3, stronger effect = lower value 1 | S. cerevisiae deletion strains, locus YLL001W, strain dnm1, stronger effect = lower value 1 | S. cerevisiae deletion strains, locus YLL026W, stronger effect = lower value 0.992 | S. cerevisiae deletion strains, locus YLL041C, strain sdh2, stronger effect = lower value 0.991 | S. cerevisiae deletion strains, locus YLR027C, strain aat2, stronger effect = lower value 1.01 | S. cerevisiae deletion strains, locus YLR039C, strain RIC1, stronger effect = lower value 1.01 | S. cerevisiae deletion strains, locus YLR058C, strain SHM2, stronger effect = lower value 0.988 | S. cerevisiae deletion strains, locus YLR102C, strain apc9, stronger effect = lower value 0.984 | S. cerevisiae deletion strains, locus YLR113W, strain HOG1, stronger effect = lower value 1.04 | S. cerevisiae deletion strains, locus YLR221C, strain rsa3, stronger effect = lower value 1 | S. cerevisiae deletion strains, locus YLR258W, strain gsy2, stronger effect = lower value 0.995 | S. cerevisiae deletion strains, locus YLR262C, strain YPT6 (second series), stronger effect = lower value 1.02 | S. cerevisiae deletion strains, locus YLR262C, strain YPT6, stronger effect = lower value 1.02 | S. cerevisiae deletion strains, locus YLR268W, strain sec22, stronger effect = lower value 0.965 | S. cerevisiae deletion strains, locus YLR320W, strain mms22, stronger effect = lower value 0.976 | S. cerevisiae deletion strains, locus YLR330W, strain CHS5, stronger effect = lower value 0.995 | S. cerevisiae deletion strains, locus YLR342W, strain FKS1 (second series), stronger effect = lower value 0.975 | S. cerevisiae deletion strains, locus YLR342W, strain FKS1, stronger effect = lower value 0.976 | S. cerevisiae deletion strains, locus YLR357W, strain rsc2, stronger effect = lower value 0.977 | S. cerevisiae deletion strains, locus YLR370C, strain arc18, stronger effect = lower value 1.01 | S. cerevisiae deletion strains, locus YLR371W, strain rom2, stronger effect = lower value 0.984 | S. cerevisiae deletion strains, locus YLR384C, strain iki3, stronger effect = lower value 1.02 | S. cerevisiae deletion strains, locus YLR418C, strain cdc73, stronger effect = lower value 0.959 | S. cerevisiae deletion strains, locus YML016C, strain PPZ1, stronger effect = lower value 0.991 | S. cerevisiae deletion strains, locus YML032C, strain rad52, stronger effect = lower value 0.99 | S. cerevisiae deletion strains, locus YML120C, strain ndi1, stronger effect = lower value 0.994 | S. cerevisiae deletion strains, locus YML124C, strain tub3, stronger effect = lower value 0.974 | S. cerevisiae deletion strains, locus YMR058W, strain fet3, stronger effect = lower value 1.06 | S. cerevisiae deletion strains, locus YMR078C, strain ctf18, stronger effect = lower value 0.978 | S. cerevisiae deletion strains, locus YMR125W, strain sto1, stronger effect = lower value 1.01 | S. cerevisiae deletion strains, locus YMR129W, stronger effect = lower value 1.02 | S. cerevisiae deletion strains, locus YMR205C, strain PFK2, stronger effect = lower value 0.989 | S. cerevisiae deletion strains, locus YMR223W, strain ubp8, stronger effect = lower value 0.972 | S. cerevisiae deletion strains, locus YMR231W, strain pep5, stronger effect = lower value 1.01 | S. cerevisiae deletion strains, locus YMR263W, strain SAP30, stronger effect = lower value 0.997 | S. cerevisiae deletion strains, locus YMR307W, strain GAS1, stronger effect = lower value 0.957 | S. cerevisiae deletion strains, locus YNL067W, strain RPL9B, stronger effect = lower value 1.02 | S. cerevisiae deletion strains, locus YNL071W, strain lat1, stronger effect = lower value 1.02 | S. cerevisiae deletion strains, locus YNL128W, strain TEP1, stronger effect = lower value 0.981 | S. cerevisiae deletion strains, locus YNL153C, strain GIM3, stronger effect = lower value 1.05 and 1.02 | S. cerevisiae deletion strains, locus YNL175C, strain NOP13, stronger effect = lower value 1 | S. cerevisiae deletion strains, locus YNL183C, strain NPR1, stronger effect = lower value 0.967 | S. cerevisiae deletion strains, locus YNL197C, strain WHI3, stronger effect = lower value 1.04 | S. cerevisiae deletion strains, locus YNL209W, strain ssb2, stronger effect = lower value 1.01 | S. cerevisiae deletion strains, locus YNL224C, strain SQS1, stronger effect = lower value 0.999 | S. cerevisiae deletion strains, locus YNL233W, strain BNI4, stronger effect = lower value 1.01 | S. cerevisiae deletion strains, locus YNL248C, strain rpa49, stronger effect = lower value 0.987 | S. cerevisiae deletion strains, locus YNL250W, strain rad50, stronger effect = lower value 0.946 | S. cerevisiae deletion strains, locus YNL271C, strain bni1, stronger effect = lower value 0.967 | S. cerevisiae deletion strains, locus YNL298W, strain CLA4, stronger effect = lower value 0.969 | S. cerevisiae deletion strains, locus YNL307C, strain MCK1, stronger effect = lower value 0.975 | S. cerevisiae deletion strains, locus YNL322C, strain KRE1 (second series), stronger effect = lower value 0.982 | S. cerevisiae deletion strains, locus YNR049C, strain mso1, stronger effect = lower value 1 | S. cerevisiae deletion strains, locus YNR052C, strain pop2, stronger effect = lower value 0.977 | S. cerevisiae deletion strains, locus YOL006C, strain TOP1, stronger effect = lower value 1 | S. cerevisiae deletion strains, locus YOL012C, strain htz1 0.812 | S. cerevisiae deletion strains, locus YOL147C, strain pex11, stronger effect = lower value 0.977 | S. cerevisiae deletion strains, locus YOR001W, strain rrp6, stronger effect = lower value 1.01 | S. cerevisiae deletion strains, locus YOR061W, strain CKA2, stronger effect = lower value 0.99 | S. cerevisiae deletion strains, locus YOR069W, strain VPS5, stronger effect = lower value 0.986 | S. cerevisiae deletion strains, locus YOR070C, strain gyp1, stronger effect = lower value 0.998 | S. cerevisiae deletion strains, locus YOR080W, strain dia2, stronger effect = lower value 1.01 | S. cerevisiae deletion strains, locus YOR083W, strain WHI5 (second series), stronger effect = lower value 1.03 | S. cerevisiae deletion strains, locus YOR083W, strain WHI5, stronger effect = lower value 0.951 | S. cerevisiae deletion strains, locus YOR106W, strain vam3, stronger effect = lower value 1.03 | S. cerevisiae deletion strains, locus YOR136W, strain idh2, stronger effect = lower value 0.992 | S. cerevisiae deletion strains, locus YOR144C, strain elg1, stronger effect = lower value 0.982 | S. cerevisiae deletion strains, locus YOR184W, strain ser1, stronger effect = lower value 0.973 | S. cerevisiae deletion strains, locus YOR231W, strain MKK1, stronger effect = lower value 1.07 | S. cerevisiae deletion strains, locus YOR265W, strain rbl2, stronger effect = lower value 1 | S. cerevisiae deletion strains, locus YOR270C, strain vph1, stronger effect = lower value 1.05 | S. cerevisiae deletion strains, locus YOR290C, strain snf2, stronger effect = lower value 1 | S. cerevisiae deletion strains, locus YOR316C, strain cot1, stronger effect = lower value 0.986 | S. cerevisiae deletion strains, locus YPL051W, strain arl3, stronger effect = lower value 0.997 | S. cerevisiae deletion strains, locus YPL055C, strain LGE1, stronger effect = lower value 1.01 | S. cerevisiae deletion strains, locus YPL078C, strain atp4, stronger effect = lower value 1 | S. cerevisiae deletion strains, locus YPL106C, strain sse1, stronger effect = lower value 0.962 | S. cerevisiae deletion strains, locus YPL240C, strain hsp82, stronger effect = lower value 1 | S. cerevisiae deletion strains, locus YPL241C, strain CIN2, stronger effect = lower value 0.985 | S. cerevisiae deletion strains, locus YPL256C, strain CLN2, stronger effect = lower value 1.06 | S. cerevisiae deletion strains, locus YPR119W, strain clb2, stronger effect = lower value 0.983 | S. cerevisiae deletion strains, locus YPR141C, strain kar3, stronger effect = lower value 0.967 | S. cerevisiae deletion strains, locus YPR163C, strain tif3, stronger effect = lower value 0.983 | S. cerevisiae deletion strains, locus YPR167C, strain met16, stronger effect = lower value 0.986 | S. cerevisiae deletion strains, strain wtn01, stronger effect = lower value 0.958 | S. cerevisiae strains, strain wild type, stronger effect = lower value 0.999
